# Data from ChEMBL document CHEMBL3988442, “University of Dundee, Small-Polar-MMV Screening Library” (2021).
# For some assays here: Entries with a potency or affinity are not part of this list.
# Legend:
# Set-up in all cases: scale not given: direction of the effect not stated beside the values
# [1] = target: Protein translocase subunit SecA (Escherichia coli (strain K12)) (UniProt P10408); test: Assay to Identify E. coli SecA ATPase Inhibitors; assay type: functional; conditions: 30 µM
# [2] = target: T1, Ubiquitin-activating enzyme e1, putative (Leishmania donovani (strain BPK282A1)) (UniProt E9BSI1); test: Leishmania donovani Ubiquitin Activating Enzyme (LdE1); assay type: functional; conditions: 30 µM
# T1 sequence (whole entry): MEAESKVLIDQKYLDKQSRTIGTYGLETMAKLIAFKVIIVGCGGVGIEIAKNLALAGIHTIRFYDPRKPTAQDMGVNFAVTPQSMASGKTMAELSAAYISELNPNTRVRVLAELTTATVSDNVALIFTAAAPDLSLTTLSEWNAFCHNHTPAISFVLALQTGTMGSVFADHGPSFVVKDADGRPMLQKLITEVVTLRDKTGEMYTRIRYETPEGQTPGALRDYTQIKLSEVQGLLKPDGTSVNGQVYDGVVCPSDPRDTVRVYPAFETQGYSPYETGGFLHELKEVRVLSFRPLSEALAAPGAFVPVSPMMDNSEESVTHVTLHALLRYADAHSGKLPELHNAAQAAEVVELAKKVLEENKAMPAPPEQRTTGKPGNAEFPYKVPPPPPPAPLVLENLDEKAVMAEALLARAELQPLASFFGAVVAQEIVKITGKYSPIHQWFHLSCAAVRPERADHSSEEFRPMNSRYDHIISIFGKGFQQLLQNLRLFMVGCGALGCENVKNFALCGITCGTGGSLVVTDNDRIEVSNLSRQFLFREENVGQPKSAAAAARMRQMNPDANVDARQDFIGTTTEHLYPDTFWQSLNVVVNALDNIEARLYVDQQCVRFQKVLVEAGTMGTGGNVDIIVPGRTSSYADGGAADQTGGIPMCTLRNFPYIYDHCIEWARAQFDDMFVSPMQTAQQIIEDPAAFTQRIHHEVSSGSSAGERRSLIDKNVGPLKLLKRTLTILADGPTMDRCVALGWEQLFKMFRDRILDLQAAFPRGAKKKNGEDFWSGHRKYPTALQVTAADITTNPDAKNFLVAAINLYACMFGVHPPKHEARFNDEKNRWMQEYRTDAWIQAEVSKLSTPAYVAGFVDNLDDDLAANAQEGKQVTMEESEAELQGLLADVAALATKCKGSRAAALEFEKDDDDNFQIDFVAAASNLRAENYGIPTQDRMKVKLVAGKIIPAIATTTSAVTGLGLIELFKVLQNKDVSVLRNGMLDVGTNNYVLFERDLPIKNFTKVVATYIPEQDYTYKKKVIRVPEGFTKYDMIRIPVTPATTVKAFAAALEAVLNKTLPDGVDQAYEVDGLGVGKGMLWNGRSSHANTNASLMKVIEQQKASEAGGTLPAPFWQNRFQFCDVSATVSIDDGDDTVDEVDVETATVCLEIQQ
# [3] = target: AMP-activated protein kinase, AMPK (Homo sapiens) (UniProt P54646+O43741+P54619+Q9UGJ0+Q9Y478+Q13131+Q9UGI9); test: AMP-dependent Kinase enzyme assay. An in vitro enzyme assay that detects ADP turnover that is directly proportional to AMPK activity. This uses naive AMPK that is activated during the assay with MK-8722; assay type: functional; conditions: 30 µM
# [4] = target: Sialic acid-binding Ig-like lectin 9 (Homo sapiens) (UniProt Q9Y336); test: Hs-Siglec9 ALPHAscreen SOP 20170721; conditions: 10 µM
# Sequence of Sialic acid-binding Ig-like lectin 9 (Homo sapiens) (Q9Y336 whole entry): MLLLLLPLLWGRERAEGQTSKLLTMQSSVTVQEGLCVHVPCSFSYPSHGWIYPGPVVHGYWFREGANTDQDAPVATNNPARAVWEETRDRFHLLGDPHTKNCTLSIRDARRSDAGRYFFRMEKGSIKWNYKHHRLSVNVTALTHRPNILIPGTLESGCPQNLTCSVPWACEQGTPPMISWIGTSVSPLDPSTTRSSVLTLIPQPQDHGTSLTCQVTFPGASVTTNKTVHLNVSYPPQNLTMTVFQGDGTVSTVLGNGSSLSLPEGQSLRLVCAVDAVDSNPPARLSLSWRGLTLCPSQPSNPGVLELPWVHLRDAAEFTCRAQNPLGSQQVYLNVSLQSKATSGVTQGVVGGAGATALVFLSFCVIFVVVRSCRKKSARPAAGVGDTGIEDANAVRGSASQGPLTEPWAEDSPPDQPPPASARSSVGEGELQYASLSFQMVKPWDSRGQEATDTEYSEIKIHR
# Trypanosoma cruzi = test: Trypanosoma cruzi phosphomannomutase and mannose-1-phosphate guanylyltransferase assay; assay type: functional; conditions: 10 µM
# [5] = target: T2, Arginase-2, mitochondrial (Homo sapiens) (UniProt P78540); test: in vitro enzyme assay to detect the production of urea directly proportional to the activity of Arginase II; assay type: functional; conditions: 33.3 µM; also: in the data most compounds retested in dose-response had high values
# T2 sequence (whole entry): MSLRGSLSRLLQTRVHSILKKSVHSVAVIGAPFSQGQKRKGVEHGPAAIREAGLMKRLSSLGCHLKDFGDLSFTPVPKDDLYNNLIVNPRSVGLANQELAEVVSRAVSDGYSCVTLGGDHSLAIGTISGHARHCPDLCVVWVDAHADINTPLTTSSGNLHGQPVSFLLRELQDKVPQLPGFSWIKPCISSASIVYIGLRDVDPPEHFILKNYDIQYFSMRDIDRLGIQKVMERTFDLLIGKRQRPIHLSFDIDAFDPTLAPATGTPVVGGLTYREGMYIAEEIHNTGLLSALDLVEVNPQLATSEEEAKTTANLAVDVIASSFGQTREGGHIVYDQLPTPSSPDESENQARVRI
# [6] = target: T3, Proteasome subunit beta (Trypanosoma cruzi) (UniProt O96673); test: Trypanosoma cruzi proteasome chymotrypsin-like activity (TcProtChymo) assay.; also: in the data most compounds retested in dose-response had high values; assay type: functional; conditions: 9.37 µM
# T3 sequence (whole entry): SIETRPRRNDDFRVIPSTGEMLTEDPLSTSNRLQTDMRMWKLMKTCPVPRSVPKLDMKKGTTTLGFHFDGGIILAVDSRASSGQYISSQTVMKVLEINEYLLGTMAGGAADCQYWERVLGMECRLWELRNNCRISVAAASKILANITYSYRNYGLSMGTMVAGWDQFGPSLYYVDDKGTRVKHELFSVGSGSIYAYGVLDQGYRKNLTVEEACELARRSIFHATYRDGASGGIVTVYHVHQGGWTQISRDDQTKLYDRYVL
# Homo sapiens = species: Homo sapiens; test: To identify inhibition of the IFN signalling (Jak-Stat) pathway via expression of an eGFP reporter gene under the control of an IFN-stimulated response element (ISRE) containing MxA promoter.; assay type: functional; conditions: 30 µM
# [7] = target: T4, Tyrosyl-tRNA synthetase, putative (Trypanosoma cruzi (strain CL Brener)) (UniProt Q4DSP6); test: Trypanosoma cruzi tyrosyl tRNA synthetase (TcYRS) _High Tyrosine SOP; assay type: functional; conditions: 30 µM; also: in the data most compounds retested in dose-response had high values
# T4 sequence (whole entry): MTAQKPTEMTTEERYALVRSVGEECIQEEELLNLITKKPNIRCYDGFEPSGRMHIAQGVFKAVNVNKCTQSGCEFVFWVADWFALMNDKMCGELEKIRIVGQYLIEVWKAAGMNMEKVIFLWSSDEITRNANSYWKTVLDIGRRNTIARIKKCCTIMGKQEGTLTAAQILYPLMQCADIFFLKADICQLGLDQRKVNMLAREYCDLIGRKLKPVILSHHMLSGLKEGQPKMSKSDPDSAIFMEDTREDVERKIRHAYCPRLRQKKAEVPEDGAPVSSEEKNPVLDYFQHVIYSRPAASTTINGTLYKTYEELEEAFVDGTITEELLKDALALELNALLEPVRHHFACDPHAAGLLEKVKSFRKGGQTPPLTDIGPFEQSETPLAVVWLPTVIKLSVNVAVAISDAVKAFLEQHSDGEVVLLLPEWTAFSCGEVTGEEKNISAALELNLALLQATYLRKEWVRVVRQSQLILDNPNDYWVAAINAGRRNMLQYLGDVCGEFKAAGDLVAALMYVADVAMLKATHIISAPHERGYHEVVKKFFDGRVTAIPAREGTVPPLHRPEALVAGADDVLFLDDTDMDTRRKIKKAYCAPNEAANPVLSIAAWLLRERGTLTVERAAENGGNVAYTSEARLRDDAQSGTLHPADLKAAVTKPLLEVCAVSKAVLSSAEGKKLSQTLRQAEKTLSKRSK
# [8] = target: T4, Tyrosyl-tRNA synthetase, putative (Trypanosoma cruzi (strain CL Brener)); test: Trypanosoma cruzi tyrosyl tRNA synthetase (TcYRS) SOP; assay type: functional; conditions: 30 µM
# [9] = target: Chromo domain-containing protein 1 (Saccharomyces cerevisiae (strain ATCC 204508 / S288c) (Baker's yeast)) (UniProt P32657); test: ScCHD-1 Enzyme Inhibition Assay; assay type: functional; conditions: 30 µM; also: in the data most compounds retested in dose-response had high values
# Sequence of Chromo domain-containing protein 1 (Saccharomyces cerevisiae (strain ATCC 204508 / S288c) (Baker's yeast)) (P32657 whole entry, the tested form may be a part): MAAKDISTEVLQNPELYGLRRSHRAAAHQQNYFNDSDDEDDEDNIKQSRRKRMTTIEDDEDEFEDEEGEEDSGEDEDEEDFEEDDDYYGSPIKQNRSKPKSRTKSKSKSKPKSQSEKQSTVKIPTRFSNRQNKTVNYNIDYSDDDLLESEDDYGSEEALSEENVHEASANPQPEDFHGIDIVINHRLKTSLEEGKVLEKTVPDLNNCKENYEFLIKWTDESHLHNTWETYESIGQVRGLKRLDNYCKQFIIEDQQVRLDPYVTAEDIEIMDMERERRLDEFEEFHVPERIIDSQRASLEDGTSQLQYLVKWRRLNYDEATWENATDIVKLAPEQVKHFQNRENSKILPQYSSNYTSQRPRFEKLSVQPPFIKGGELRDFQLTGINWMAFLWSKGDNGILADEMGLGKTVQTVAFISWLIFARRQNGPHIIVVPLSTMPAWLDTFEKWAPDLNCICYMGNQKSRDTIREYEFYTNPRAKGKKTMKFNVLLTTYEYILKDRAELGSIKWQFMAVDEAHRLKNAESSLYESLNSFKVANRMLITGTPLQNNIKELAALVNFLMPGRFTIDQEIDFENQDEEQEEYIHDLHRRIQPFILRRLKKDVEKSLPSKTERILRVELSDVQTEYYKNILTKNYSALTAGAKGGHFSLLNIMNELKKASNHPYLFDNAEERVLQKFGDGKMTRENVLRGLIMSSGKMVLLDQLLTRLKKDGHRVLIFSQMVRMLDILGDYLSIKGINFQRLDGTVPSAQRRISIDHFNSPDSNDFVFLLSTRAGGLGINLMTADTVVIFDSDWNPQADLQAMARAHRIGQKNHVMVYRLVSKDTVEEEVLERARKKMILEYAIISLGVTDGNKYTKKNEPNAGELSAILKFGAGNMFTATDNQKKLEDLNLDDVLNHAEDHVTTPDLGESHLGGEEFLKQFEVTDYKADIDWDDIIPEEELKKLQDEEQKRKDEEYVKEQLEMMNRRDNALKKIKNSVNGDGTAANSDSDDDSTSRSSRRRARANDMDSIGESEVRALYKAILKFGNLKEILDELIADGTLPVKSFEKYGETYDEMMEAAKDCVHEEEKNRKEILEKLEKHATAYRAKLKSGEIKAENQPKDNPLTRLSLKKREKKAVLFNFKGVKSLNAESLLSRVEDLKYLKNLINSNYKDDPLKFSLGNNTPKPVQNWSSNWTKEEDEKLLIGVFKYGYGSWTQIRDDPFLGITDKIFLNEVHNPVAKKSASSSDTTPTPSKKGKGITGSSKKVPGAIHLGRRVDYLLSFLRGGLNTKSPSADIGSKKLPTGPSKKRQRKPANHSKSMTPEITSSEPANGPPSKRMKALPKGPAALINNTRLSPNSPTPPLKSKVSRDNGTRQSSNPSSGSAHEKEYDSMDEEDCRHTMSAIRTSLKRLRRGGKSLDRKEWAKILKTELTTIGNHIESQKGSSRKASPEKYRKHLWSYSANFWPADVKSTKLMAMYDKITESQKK
# Sequence of Protein translocase subunit SecA (Escherichia coli (strain K12)) (P10408 whole entry): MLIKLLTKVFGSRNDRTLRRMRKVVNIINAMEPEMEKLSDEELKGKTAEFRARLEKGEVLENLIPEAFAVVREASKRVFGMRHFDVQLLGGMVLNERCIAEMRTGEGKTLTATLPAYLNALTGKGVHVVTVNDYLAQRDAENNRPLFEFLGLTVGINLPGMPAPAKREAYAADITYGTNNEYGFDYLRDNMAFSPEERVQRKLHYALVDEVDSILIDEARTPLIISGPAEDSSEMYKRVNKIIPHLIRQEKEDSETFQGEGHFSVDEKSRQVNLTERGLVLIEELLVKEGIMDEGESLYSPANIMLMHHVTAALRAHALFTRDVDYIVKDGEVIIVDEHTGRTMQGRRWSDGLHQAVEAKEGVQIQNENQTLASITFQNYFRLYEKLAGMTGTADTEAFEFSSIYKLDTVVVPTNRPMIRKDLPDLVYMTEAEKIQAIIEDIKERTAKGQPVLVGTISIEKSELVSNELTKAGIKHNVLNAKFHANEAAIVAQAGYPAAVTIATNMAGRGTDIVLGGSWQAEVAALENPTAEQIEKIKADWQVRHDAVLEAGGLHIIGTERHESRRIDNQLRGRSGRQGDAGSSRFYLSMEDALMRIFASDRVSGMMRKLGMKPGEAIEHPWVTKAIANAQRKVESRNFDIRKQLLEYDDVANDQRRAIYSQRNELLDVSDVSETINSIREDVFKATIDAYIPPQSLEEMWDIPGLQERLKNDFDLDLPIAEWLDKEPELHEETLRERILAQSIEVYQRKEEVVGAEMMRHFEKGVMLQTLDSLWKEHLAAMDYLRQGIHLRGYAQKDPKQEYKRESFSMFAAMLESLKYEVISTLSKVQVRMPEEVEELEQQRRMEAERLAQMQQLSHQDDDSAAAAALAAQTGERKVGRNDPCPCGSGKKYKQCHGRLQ
SMILES,Percent Effect [1] [%],Percent Effect [2] [%],Percent Effect [3] [%],Percent Effect [4] [%],Percent Effect (Trypanosoma cruzi) [%],Percent Effect [5] [%],Percent Effect [6] [%],Percent Effect (Homo sapiens) [%],Percent Effect [7] [%],Percent Effect [8] [%],Percent Effect [9] [%]
N#Cc1ccccc1OCCN1CCCC1Cn1cccn1 (configuration not stated),-0.713,-5.41,-5.48,8.98,5.75,-3.61,-5.22,-12.9,2.46,11.1,-5.36
CCOc1ccc(Cl)c(C(=O)N2CCN(C(=O)c3ccoc3C)CC2)n1,-5.76,20.8,-1.75,5.96,-4.49,-1.42,15.4,12.9,7.77,12.2,-6.62
CN(C)CC1CN(Cc2csc(C3CCCC3)n2)CCO1 (configuration not stated),-2.18,5.26,-6.29,9.69,6.63,0.36,7.02,-33,8.37,16.1,4.62
O=C(NCC(O)c1cccs1)c1cccc(Cl)c1 (configuration not stated),-0.149,13.7,3.83,0.22,3.72,7.27,25.6,13.3,6.45,17.5,-6.71
Fc1cnc(N2CCC3(COCc4cnc(NCC5CC5)nc43)C2)nc1 (configuration not stated),2.14,-2.74,27.5,4.49,-1.59,2.4,4.88,-6.32,1.04,3.7,2.6
COCCO[C@H]1CCN(C(=O)c2ccno2)[C@H]1Cc1cnn(C)c1,-1.65,-2.7,-2.17,-4.71,-2.54,1.67,2.79,-28.8,4.95,-3.66,1.61
c1ccc(Cn2cncn2)c(CNCC2CNc3ccnn3C2)c1 (configuration not stated),0.235,20.8,-8.08,4.1,10.3,1.78,8.45,12.4,12.6,21.9,-7.41
Cc1noc(C2CCCCN2C(=O)NC2CCCC2)n1 (configuration not stated),1.58,7.89,5.88,-7.67,-9.25,-2.37,21.8,0.903,2.13,2.6,-4.56
COc1cccc(F)c1C(=O)N1C[C@@H](CN(C)CCO)[C@@H](CO)C1,-8.11,5.2,-2.26,3.34,-2.26,-5.52,2.16,-11,2.15,8.64,-0.727
CNc1oc(-c2ccc(OC)c(S(=O)(=O)N3CCCCC3)c2)nc1C#N,-1.33,1.33,15.5,7.55,-5.7,-6.51,9.98,-4.26,5.29,2.56,-9.36
O=C([C@H]1CCCO1)N1CC[C@H](O)[C@@H]1Cc1ccncc1,-0.613,5.2,0.39,3.47,-2.07,8.39,-1.57,-7.18,4.23,1.28,-0.313
Cc1nccc(N2CCC(=O)N(Cc3ccc(F)cc3)C(C(C)C)C2)n1 (configuration not stated),-2.94,1.39,1.69,-1.4,-1.07,-0.883,4.56,-6.54,0,2.56,1.68
CCc1n[nH]c(C2CN(C(=O)CCc3cccs3)CCO2)n1 (configuration not stated),-5.44,11.4,-4.01,-7.1,1.74,0.645,8.23,1.68,4.17,12.7,-38.8
N#Cc1ccc(S(=O)(=O)NC(=O)C2CC2)c(C(F)(F)F)c1,-6.08,21.6,-10.9,20.8,4.81,-6.41,6.49,7.08,6.4,23.5,-7.62
c1nc2c(c(C3CC3)n1)CCN(CC1CCOC1)CC2 (configuration not stated),-4.07,8.11,3.6,-7.53,8.31,3.5,20.7,7.05,5.41,15.4,-0.123
COCc1cc(O)nc(C2CCCN(Cc3cc(OC)ccc3F)C2)n1 (configuration not stated),-7.04,1.35,4.88,5.64,-3.56,-2.09,-0.312,16.7,-2.15,-1.3,-9.01
CCc1c(C(=O)NCC2CCS(=O)(=O)C2)cnn1-c1ccc(C)cc1 (configuration not stated),-3.51,17.7,-2.2,-1.25,2.74,4.94,2.54,5.86,5.42,21.5,-6.44
O=C(CCc1ccccc1)NCC1CCN(Cc2ccsc2)CC1,-2.4,13,4.5,-9.22,-5.62,7.1,15.3,20.5,2.12,8.97,-8.15
COc1ccc(Cc2cccc(C3CCN(C)CC3)n2)cc1,-2.99,-55.4,8.96,9.53,-0.395,-1.62,6.55,2.93,5.38,1.3,1.29
O=C([C@H]1C[C@H]2OCC[C@H]2N(C(=O)c2ccncc2)C1)N1CCCCO1,-6.09,16,-5.71,-0.495,6.56,-43.9,6.33,-5.77,4.17,5,-6.72
Cc1ccc(C2(CN3CCCC3)CCNCC2)nc1,-3.03,8.11,-4.02,3.83,2.32,-2.86,11.6,-11.7,10.1,9.76,-0.82
O=C(NCCc1csc(N2CCCC2)n1)N(C1CCCC1)C1CC1,0.399,-5.33,-9.08,16,-1.66,2.08,27.4,6.62,12.6,11.1,-6.87
